According to PubChem BioAssay (Tox21):
Results filed as inconclusive are left out. Where a call stands in place of a potency, no number is given. A number with no mark means an inactive call. Active and inactive are the calls of the source. The call rests on the fitted dose curve.

Assay: qHTS assay to identify small molecule antagonists of the sonic hedgehog signaling (Shh) pathway (AID 1259369); further: nearly all actives have a fitted effect of over 45% in size
Settings: NIH/3T3 Gli1-Luc reporter, Shh antagonist, luminescence 24 h; series mostly up to 92.4 µM
Summary of the method: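 Stable Gli1-Luc reporter NIH/3T3 clone; quantitative HTS in stimulated mode with conditioned medium. Luminescence measured after 24hr compound treatment at 37 C.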
Potency means the concentration at half of the fitted maximal effect.

With `CCCCCCCCCCCCCCCCCO` as the molecule, how does the activity change, negative = inhibition read?
Its activity change, negative = inhibition is -1.47% [at 19 µM].

For `OCCCCl`, which Potency is on record?
The Potency was “inactive”.

With `NC(=O)c1ccccc1N` as the molecule, how does the Potency read?
Its Potency is “inactive”.

For `CCCCCCS`, which Potency is on record?
The Potency was “inactive”.

Which Potency does the source give for `COc1ccccc1C=O` here?
Its Potency is “inactive”.

For `CCN=C1C=CC(=C(c2ccc(N(CC)CC)cc2)c2ccc(N(CC)CC)cc2)c2ccccc21`, which Potency is on record?
Its Potency is 0.0963 µM (active).

For `c1ccc2c(c1)CCC2`, which Potency is on record?
The Potency was “inactive”.

Which Potency does the source give for `Cc1cccc(C)n1` here?
Its Potency is “inactive”.

Which Potency does the source give for `CCOCOCC` here?
Its Potency is “inactive”.

Which Potency does the source give for `C/C=C/CO` here?
Its Potency is “inactive”.

With `O=CC1CC1` as the molecule, how does the Potency read?
Its Potency is “inactive”.

With `CC1CCCCC1` as the molecule, how does the Potency read?
Its Potency is “inactive”.

For `CCCSS/C(CCO)=C(\C)N(C=O)Cc1cnc(C)nc1N`, which Potency is on record?
The Potency was “inactive”.

With `CCCCN(C)C` as the molecule, how does the Potency read?
Its Potency is “inactive”.

With `CC(=O)OC1CCCCC1` as the molecule, how does the Potency read?
Its Potency is “inactive”.

With `CCO[Si](C)(C)OCC` as the molecule, how does the Potency read?
The Potency was “inactive”.

Which Potency does the source give for `CCCC(C)CCC(C)=O` (stereo unspecified) here?
The Potency was “inactive”.

With `CCC(C)c1ccccc1` (stereo unspecified) as the molecule, how does the Potency read?
Its Potency is “inactive”.

For `c1cc[nH]c1`, which Potency is on record?
Its Potency is “inactive”.

With `COc1ccc(-n2nc(CCC(=O)N(C)O)cc2-c2ccc(Cl)cc2)cc1` as the molecule, how does the Potency read?
The Potency was 8.41 µM (active).

Which Potency does the source give for `CCOB(OCC)OCC` here?
Its Potency is “inactive”.

For `Cc1cccc(N(C)C)c1`, which Potency is on record?
The Potency was “inactive”.

For `CO[Si](CCC1CCC2OC2C1)(OC)OC` (stereo unspecified), which Potency is on record?
The Potency was “inactive”.

With `CCCCCCCC(=O)OCC` as the molecule, how does the Potency read?
The Potency was “inactive”.

Which Potency does the source give for `Oc1ccc(-c2ccccc2)c(Cl)c1` here?
Its Potency is “inactive”.

Which Potency does the source give for `O=Cc1ccc(F)cc1` here?
The Potency was “inactive”.

With `COc1nccnc1CC(C)C` as the molecule, how does the Potency read?
Its Potency is “inactive”.

With `C=CC/C=C/C/C=C/C/C=C/C` as the molecule, how does the Potency read?
Its Potency is “inactive”.

For `O=c1cccc[nH]1`, which Potency is on record?
Its Potency is “inactive”.

With `CCOC(OCC)C(=O)c1ccccc1` as the molecule, how does the Potency read?
Its Potency is “inactive”.

Which activity change, negative = inhibition does the source give for `O=S(=O)(O)c1cc(S(=O)(=O)O)c2ccc3c(S(=O)(=O)O)cc(S(=O)(=O)O)c4ccc1c2c43` here?
Its activity change, negative = inhibition is 2.19% [at 19 µM].
